Laboratory results from PubChem BioAssay AID743287 (Broad Institute, 2014).
Values joined by “and” are separate entries in the source; they are usually repeats but may differ in a detail not shown here. Identical values can stand only once. Screen size: about 370,000 compounds; about 2,300 (0.62%) were called active.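 Rule for the calls: active = lowest replicate activation of at least 40%, so every replicate reaches that level; inactive = the rest.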 The list comes from a sample in which actives are over-represented; it also holds similar structures and randomly drawn compounds. Some structures have more than one record in an assay (separate samples or runs), and their calls can disagree.

Assay: primary screen for activators of insulin secretion dependent on glucose, INS-1E cells, GLuc reporter luminescence (AID 743287);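 note: 0% = median of neutral control wells and 100% = median of IBMX positive control wells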
Details: INS-1E GLuc reporter insulin secretion, 2-3 h, at 16.6 µM, stronger effect = higher value

SMILES	activation
C[C@@H]1CN([C@H](C)CO)C(=O)CCCn2cc(nn2)CO[C@@H]1CN(C)C(=O)Oc1cccc2ccccc12	-14.5% (inactive)
FC(F)(F)CN1CC2C(c3ccc(Br)cc3)C(C1)N2CC1CC1 (stereo not given)	-3.91% (inactive)
Cc1ccc(CN2CCCC(C(=O)c3ccc4c(c3)OCO4)C2)cc1C (stereo not given)	-7.76% (inactive)
CC(=O)N1C[C@@H]2C(c3ccc(Br)cc3)[C@H](C1)N2C (stereo not given in full)	27.1% (inactive) and -21.4% (inactive)
COC(=O)[C@@H]1[C@@H](CO)[C@@H]2Cn3c(ccc(C4=CCCCC4)c3=O)[C@H]1N2CC1CC1	6.37% (inactive)
O=C(O)[C@H]1[C@H](CO)[C@H]2Cn3c(ccc(-c4ccccc4F)c3=O)[C@@H]1N2C(=O)c1cccnc1	19.1% (inactive)
COC(=O)C[C@@H]1CC[C@@H]2NC[C@@H](O)COC[C@H]2O1	7.25% (inactive)
C/C=C/c1ccc(C2[C@@H]3CN(S(C)(=O)=O)C[C@H]2N3)cc1 (stereo not given in full)	-6.54% (inactive)
C=CCN1[C@@H]2CN(S(C)(=O)=O)C[C@H]1C2c1ccc(Br)cc1 (stereo not given in full)	17.3% (inactive)
CCCCCCCCCCCCn1ccc(=N)cc1	212% (active)
CC(Cc1ccccc1)NC=O (stereo not given)	3.77% (inactive)
CC(C)Nc1nc(Cl)nc(NC(C)C)n1	50.3% (active)
COc1ccc2c(c1)[C@@]13CCCCC1[C@@H](C2)NCC3 (stereo not given in full)	8.42% (inactive)
COC(=O)C[C@H]1CC[C@H]2NC[C@@H](O)COC[C@@H]2O1	44% (active) and 14.5% (inactive)
COc1ccc(C(=O)C2CCCN(Cc3ccc(C)s3)C2)cc1OC (stereo not given)	53.8% (active)
CC(Cc1ccccc1)NCCC(c1ccccc1)c1ccccc1 (stereo not given)	182% (active)
COC(=O)[C@H]1[C@H](CO)[C@H]2Cn3c(ccc(C4=CCCC4)c3=O)[C@@H]1N2C(=O)CC1CC1	-1.71% (inactive)
CCC(C)NC1(c2ccccc2)CCCCC1 (stereo not given)	12.2% (inactive)
O=C(O)[C@H]1[C@H](CO)[C@H]2Cn3c(cccc3=O)[C@@H]1N2C(=O)c1ccccc1	0.382% (inactive)
CCN(CC)C(=O)[C@@H]1C=C2c3cccc4[nH]c(Br)c(c34)C[C@H]2N(C)C1	13.7% (inactive)
COc1ccccc1CN1[C@@H](CO)[C@@H](c2ccccc2)C12CN(C(=O)Cc1ccccc1)C2	-6.56% (inactive)
FC(F)(F)CN1CC2NC(C1)C2c1ccc(Br)cc1 (stereo not given)	-10.5% (inactive)
COc1cccc(-c2ccc3n(c2=O)C[C@H]2[C@H](CO)[C@@H](C(=O)O)[C@@H]3N2C(=O)c2cnccn2)c1	14.6% (inactive)
COc1cccc(CN2CCCC(C(=O)c3ccccc3SC)C2)c1O (stereo not given)	-0.167% (inactive)
Clc1ccc([C@@H]2CC3CCC2N3)cn1 (stereo not given in full)	-8.41% (inactive)
